Screens as filed in PubChem BioAssay.
MPTP block: blocks calcium-induced mitochondrial swelling. AID 602449. isolated mouse mitochondria, Ca2+ swelling absorbance, 30 min. inhibition, % at 10 µM. 360,000 tested, 1.4% active;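 active = inhibition of 50% or more, scaled per plate between neutral and stimulator controls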
Calb FLC: affects C. albicans growth with fluconazole. C. albicans CaCi-2 (fluconazole-resistant clinical isolate) + fluconazole, Alamar Blue growth, 48 h. growth inhibition, % (concentration not given with the values). 300,000 tested, 0.57% active. AID 1979;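 active = growth inhibition above about 58% in most replicates, limit read from the data, passing the limit was not always enough; inconclusive = exactly half the replicates above a set limit; inactive = most replicates below a set limit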;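 note: all wells also contain fluconazole at 8 µg/ml as a sub-toxic cotreatment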
Beta apoptosis: beta cell apoptosis inhibition. INS-1E cytokine-induced death, ATP luminescence, 48 h; percent of positive-control rescue, neutral wells zero. protection from apoptosis, % (test concentration not listed). 300,000 tested, 0.8% active;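 active = Every replicate reaches about 75%, or at least half do and their mean reaches it too, limit read from the data; inconclusive = At least half of replicates reach the limit but their mean does not; inactive = Under half of replicates reach the limit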;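 note: higher means more ATP so stronger rescue from cytokine killing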
Mdm2 MdmX PPI: inhibitors of human Mdm2/MdmX interaction | inhibition, % at 8 µM | O15151+Q00987 | 330,000 tested, 3% active | SaOS-2 split-luciferase Mdm2/MdmX complementation, luminescence | AID 485346;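 active = inhibition of at least 50% at 8 µM in the primary screen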
Target sequence (O15151 whole entry, looked up): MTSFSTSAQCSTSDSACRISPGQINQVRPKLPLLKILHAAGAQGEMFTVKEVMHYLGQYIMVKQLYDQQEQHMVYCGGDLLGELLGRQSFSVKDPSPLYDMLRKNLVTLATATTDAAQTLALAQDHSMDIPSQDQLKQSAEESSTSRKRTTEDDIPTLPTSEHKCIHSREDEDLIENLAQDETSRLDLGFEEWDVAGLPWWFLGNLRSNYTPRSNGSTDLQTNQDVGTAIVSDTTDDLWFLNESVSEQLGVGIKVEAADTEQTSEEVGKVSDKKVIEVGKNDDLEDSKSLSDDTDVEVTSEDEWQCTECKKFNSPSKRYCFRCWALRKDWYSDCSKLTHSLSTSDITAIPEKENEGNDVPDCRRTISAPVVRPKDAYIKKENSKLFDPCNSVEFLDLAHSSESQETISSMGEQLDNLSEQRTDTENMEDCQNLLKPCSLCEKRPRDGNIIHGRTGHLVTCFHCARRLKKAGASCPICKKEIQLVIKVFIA
Target sequence (Q00987 whole entry, looked up): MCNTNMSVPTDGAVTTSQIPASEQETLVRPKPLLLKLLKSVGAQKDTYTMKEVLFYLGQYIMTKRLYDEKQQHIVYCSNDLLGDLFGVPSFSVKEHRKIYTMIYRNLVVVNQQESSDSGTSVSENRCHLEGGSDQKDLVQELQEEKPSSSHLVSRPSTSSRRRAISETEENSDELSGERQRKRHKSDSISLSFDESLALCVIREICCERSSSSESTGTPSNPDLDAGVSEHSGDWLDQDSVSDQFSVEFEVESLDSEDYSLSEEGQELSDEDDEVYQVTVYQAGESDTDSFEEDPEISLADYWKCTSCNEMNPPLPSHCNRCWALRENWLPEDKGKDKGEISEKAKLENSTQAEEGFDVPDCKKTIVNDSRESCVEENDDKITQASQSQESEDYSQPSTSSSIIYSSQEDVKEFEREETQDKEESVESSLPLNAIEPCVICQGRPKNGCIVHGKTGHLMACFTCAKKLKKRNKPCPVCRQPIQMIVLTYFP
CSC inhib: cancer stem cell inhibition | cancer stem cell-like cells viability, luminescence | inhibition, % at 7.5 µM | 300,000 tested, 1.1% active | AID 2717; in the data active = inhibition above about 75%; inconclusive = no clear call, values can overlap the other calls; tested in HMLE shEcad cells
SKKanGAS inh: blocks kanamycin growth of S. pyogenes SKKanGAS strain | BacTiter-Glo, 6 h | inhibition, % at 7.5 µM | 300,000 tested, 1.3% active | AID 1662;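 active = mean replicate score, as percent of positive control median, at least 50; inconclusive = mean below 50 but one replicate at or above 50; inactive = mean and every replicate below 50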;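 note: strain carries kanamycin resistance gene driven by streptokinase promoter and grows in 40 µg/ml kanamycin; loss of luminescence reflects streptokinase promoter inhibition or plain growth inhibition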
Each line names hits and unclear results; the compound was inactive in the other large screens. This is a sample that favours compounds with a hit; in the whole collection about 5.4% have one here.

CC1(C)CCCN(Cc2c(O)ccc3c(=O)c(-c4nc5ccccc5s4)c(N)oc23)C1	CSC inhib inconclusive
C=CCNC(=O)N1c2ccccc2Sc2ccccc21	none
CC(C)(C)c1ccc(NC(=O)N2CCCN(c3c(Cl)cncc3Cl)CC2)cc1	CSC inhib 77
Cc1cc(C)c(OCC(=O)OCC(=O)N2CCc3ccccc3C2)c(C)c1	none (no result: SKKanGAS inh)
NC(=S)NNc1cccc(Cl)c1	Calb FLC 85
Cc1ccc(NCc2nc3ccccc3n2CCOc2ccccc2)cc1	none
CC(=O)c1cccc(NC(=O)CSc2ccc(-c3ccccn3)nn2)c1	none
CCc1ccc(OCc2n[nH]c(=S)n2Cc2ccccc2)cc1	none
CCC(CO)Oc1cc(NCc2ccc(C(C)(C)C)cc2)c2ncn(C(C)C)c2c1 (configuration not stated)	Beta apoptosis 137 (no result: Calb FLC, CSC inhib, SKKanGAS inh)
O=C(N/N=C/c1cc(Cl)cc(Cl)c1O)c1ccncc1	SKKanGAS inh 88
COc1ccc(OC)c(CN2CCN(c3ccccc3OC)CC2)c1	none
O=C(NCc1ccccc1)c1cnc(Cc2c[nH]c3ccccc23)c(I)c1	none (no result: Calb FLC, Beta apoptosis, Mdm2 MdmX PPI, CSC inhib, SKKanGAS inh)
CC(=O)Nc1ccc(NC(=O)CCCN2C(=O)c3ccccc3C2=O)cc1	Calb FLC 108
Cc1[nH]c2ccccc2c1/C=N/Nc1ccc([N+](=O)[O-])cc1S(=O)(=O)Nc1ccc(Cl)cc1	SKKanGAS inh 102 (no result: Beta apoptosis)
CO/N=C(/C(=O)N[C@@H]1C(=O)N2C(C(=O)O)=CCS[C@H]12)c1cnc(N)s1	SKKanGAS inh 99 (no result: Calb FLC, Mdm2 MdmX PPI)
Cc1cccc(-c2nc3ccccc3c(=O)n2NC(=O)/C=C/c2ccc([N+](=O)[O-])cc2)c1	Calb FLC 117
Cc1ccc(NC(=O)c2nc[nH]c2C(=O)N[C@H](C)c2ccccc2)cc1	none (no result: Calb FLC, SKKanGAS inh)
O=[N+]([O-])c1ccc(N2CCCCC2)c(Cl)c1N1CCCCC1	SKKanGAS inh 93
FC(F)(F)c1cc(N2CCN(Cc3ccccc3)CC2)c2ccccc2n1	SKKanGAS inh 50
CC(C)[C@H](NC(=O)[C@H](Cc1ccccc1)n1c(=O)[nH]c2ccccc2c1=O)C(=O)N[C@@H](Cc1ccccc1)C(=O)O	none
CCCOc1ccc(N2C(=O)CC(SC(=NC)Nc3ccc(F)cc3)C2=O)cc1 (configuration not stated)	none
O=C(O)c1cccc2c(-c3ccccc3)c(-c3ccccc3)[nH]c12	SKKanGAS inh 59
N=C1S/C(=C\c2cn[nH]c2-c2ccc(F)cc2)C(=O)N1c1ccccc1F	SKKanGAS inh 60
COC(=O)CSc1n[nH]c(-c2ccncc2)n1	none
CC(C)(C)c1nc2ccc(Cl)cn2c1CC1CCCCC1	none (no result: Calb FLC, Beta apoptosis, Mdm2 MdmX PPI, CSC inhib, SKKanGAS inh)
C=CC[C@H](CC(=O)N(CCO)Cc1ccccc1)C(=O)N[C@@H](C)COC(=O)[C@@H](CC=C)Cc1ccc(F)cc1	none (no result: Calb FLC, SKKanGAS inh)
COc1cccc(C(=O)/C=C/c2ccc(N3CCCCC3)c([N+](=O)[O-])c2)c1	CSC inhib 85.9
O=c1/c(=C\c2cccc(O)c2)sc2nc(-c3ccccc3)c(-c3ccccc3)n12	CSC inhib 91, SKKanGAS inh 70
Cn1nc(CC(=O)N2CCN(c3ccccc3)CC2)c2ccccc2c1=O	none
Cc1ccc(S(=O)(=O)N(Cc2cccc(Cl)c2)C(=O)N2CCN(C)CC2)cc1	none (no result: Beta apoptosis)
CCCOc1ccc(C2C(C(=O)c3cc4ccccc4o3)=C(O)C(=O)N2c2cc(C)on2)cc1OC (configuration not stated)	SKKanGAS inh 98
CC(=O)Nc1ccc(S(=O)(=O)NC2(c3ccccc3)C(=O)N(C)C(=O)N(C)C2=O)cc1	none (no result: Calb FLC, Beta apoptosis, Mdm2 MdmX PPI, CSC inhib, SKKanGAS inh)
CC1CN(C(=O)CN(C)S(=O)(=O)c2ccc3ccccc3c2)CC(C)O1 (configuration not stated)	none
CCN(c1ccccc1)S(=O)(=O)c1cc(NC(=O)C2CC2)ccc1Cl	none (no result: Calb FLC, SKKanGAS inh)
Cc1ccc(-n2nnnc2Sc2ccc(S(=O)(=O)NCCN(C)C)cc2[N+](=O)[O-])cc1	CSC inhib 98.5 (no result: Mdm2 MdmX PPI)
N#C/C(=C/c1ccc(N2CCCCCC2)o1)c1ccc(Cl)cc1	Beta apoptosis 81
CCC1CCCCN1S(=O)(=O)c1ccc(S(=O)(=O)N(Cc2ccccn2)CC2CCCO2)cc1 (configuration not stated)	CSC inhib 79
CSc1nc2cc(Oc3cccc(Cl)c3Cl)c(Cl)cc2[nH]1	CSC inhib 103, SKKanGAS inh 96 (no result: Calb FLC)
CCS(=O)(=O)c1nc(S(=O)(=O)c2ccc(C)cc2)c(N2CC(C)OC(C)C2)s1 (configuration not stated)	none
CN(C(=S)Nc1ccc(F)cc1)C(c1ccccc1)c1ccccc1	none
Cc1ccc(C(=O)NC(=S)NNC(=O)c2ccc([N+](=O)[O-])cc2)cc1	SKKanGAS inh 80
